From PubChem BioAssay (NCI) come the findings set out here.

About 83,000 compounds went through this panel and 20% of them were active in at least one assay; those are over-represented in the sample as a whole.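 Method: cells in 96-well plates; compound added at one concentration; 48 h incubation; percent growth measured; values under 10 scored active.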 A number with no mark means an inactive call. Calls of active or inactive are those of the source.

Holding throughout (assay): NCI-60 one-dose screen, 48 h (100 = growth as untreated, 0 = no growth, -100 = all killed)
What all share (settings): 10 µM unless noted

Assay [1] relates to DU-145 prostate.
Assay [2] relates to K-562 leukemia.
Assay [3] relates to MALME-3M melanoma.
Assay [4] concerns MDA-MB-231 breast.
The test system of assay [5] is RXF 393 renal.
In assay [6] the test system is SF-268 CNS.
Assay [7] deals with SF-295 CNS.
Assay [8] relates to SF-539 CNS.
Assay [9] has as its system UACC-257 melanoma.
Assay [10] concerns M14 melanoma.
In assay [11] the test system is HCT-15 colon.
Assay [12] deals with HT29 colon.
The subject of assay [13] is SNB-75 CNS.
In assay [14] the test system is SNB-19 CNS.
In assay [15] the test system is U251 CNS.
The subject of assay [16] is PC-3 prostate.
Assay [17] concerns SK-MEL-5 melanoma.
Assay [18] deals with UACC-62 melanoma.
Assay [19] has as its system LOX IMVI melanoma.
Assay [20] concerns SK-MEL-28 melanoma.

For `C=C1C(=O)O[C@H]2[C@H]1CC/C(COC(=O)C(C)c1ccc(CC(C)C)cc1)=C\CC[C@@]1(C)O[C@@H]21` (stereo not given in full), the growth in assay [1] was 47.2%; in assay [2], -4.97% (active); in [3], -25.6% (active); in assay [4] it was -58% (active); in [5] it was -50.1% (active); in assay [6], 33.8%. The growth in [7] is 83.1%; in assay [8] it was 22.1%; in assay [9], 47.9%; in assay [10], 16.1%; in [11], -56.1% (active); in assay [12], -54.1% (active). Moreover, the growth was 56.6% in [13]; 64.1% in assay [14]; 1.42% (active) in assay [15]; 16.4% in assay [16]; 7.78% (active) in assay [17]; 6.52% (active) in assay [18]. The growth in assay [19] is -89.1% (active); in assay [20], 5.16% (active).

Take `O=C(Nn1c(NCC(=O)N2c3ccccc3Sc3ccccc32)nnc1-c1ccc(O)cc1)c1ccccc1`: the growth is 113% in assay [1]; 118% in assay [2]; 95.5% in assay [3]; 95.3% in [4]; 122% in assay [5]; 105% in [6]. Also, the growth is 105% in assay [7]; 105% in [8]; 104% in [9]; 92.8% in assay [10]; 98% in [11]; 103% in [12]. Further, the growth in assay [13] was 102%; in assay [14], 107%; in assay [15], 103%; in assay [16], 90.7%; in [17] it was 107%; in assay [18], 98.9%. Also, the growth is 90.8% in assay [19] and 115% in assay [20].

With `CC([C@H]1CCC2C3CCC4C(=O)C(NC=O)=CC[C@]4(C)C3CC[C@@]21C)N(C)C` (stereo not given in full), the growth in [1] is 59.5%; in assay [2], 15%; in [3], -2.06% (active); in assay [4], 11.2%; in [5] it was -53.3% (active); in assay [6], -3.89% (active). The growth in assay [7] was 36.6%; in assay [8], -45.6% (active); in assay [9], -20.9% (active); in [10] it was -33% (active); in assay [11], -37.1% (active); in assay [12], -20.2% (active). Moreover, the growth is 34.1% in assay [13]; 76% in assay [14]; 25.6% in [15]; 27.4% in [16]; -56% (active) in [17]; -39.7% (active) in [18]. For the same compound, the figures for the growth in assay [19] and in assay [20] were -37.2% (active) and -70.1% (active), respectively.

On to `COc1ccc(-c2[nH]ncc2-c2cc3c(c(OC)c2)OCC(=O)N3)cc1`, for which the growth is 14.8% in assay [1]; 12.6% in [2]; 57.3% in [3]; 7.86% (active) in assay [4]; -35.1% (active) in assay [5]; 54% in assay [6]. Also, the growth in assay [7] is 9.29% (active); in [8], -23.9% (active); in assay [9], 59.8%; in [10], 11.6%; in [11], 23.7%; in [12], 37.2%. The growth in assay [13] was -20.2% (active); in assay [14], 24.7%; in assay [15], 11.3%; in [16] it was 17.6%; in assay [17], 11.9%; in [18], 25.3%. In addition, the growth is 41.7% in assay [19] and 57.6% in assay [20].

As to `Cc1ccc2c(-c3cc(-c4ccccc4)nc(N)c3C#N)cc(=O)oc2c1`, the growth in assay [1] was 107%; in assay [2], 108%; in assay [3], 94.8%; in assay [4], 101%; in assay [5], 110%; in assay [6], 99.1%. Further, the growth in assay [7] was 109%; in assay [8] it was 94.7%; in assay [9] it was 101%; in assay [10] it was 108%; in assay [11] it was 105%; in [12] it was 90.1%. Moreover, the growth was 100% in assay [13]; 94.1% in assay [14]; 100% in [15]; 89.2% in [16]; 97% in assay [17]; 90.1% in assay [18]. For the same compound, the growth is 91.8% in assay [19] and 105% in [20].

Consider `O=CN1N=C(c2ccc(Nc3ccnc4cc(Cl)ccc34)cc2)CC1c1ccccc1` (stereo not given), for which the growth in assay [1] was 35.8%; in [2], 11.8%; in assay [3] it was 24.7%; in assay [4] it was 32.9%; in assay [5] it was 31.4%; in assay [6], 37.4%. Besides, the growth was 17.4% in assay [7]; 25.9% in assay [8]; 63.3% in [9]; 25.6% in assay [10]; 15.4% in [11]; 11.6% in assay [12]. Also, the growth in [13] is 56.4%; in assay [14] it was 52.8%; in assay [15], 34.5%; in [16] it was 42.4%; in assay [17], 1.49% (active); in assay [18] it was 38.4%. Further, the growth in assay [19] was 13.7%; in assay [20], 44.4%.

Take `CC(C)OC(=O)Nc1ccc(-c2nc(-c3cccc(OCCN4CCOCC4)c3)c(-c3ccnc(Br)c3)[nH]2)cc1`: the growth is 63.8% in assay [1]; 0.869% (active) in [2]; -5.36% (active) in assay [3]; 39.3% in assay [4]; -42.9% (active) in [5]; 52.2% in assay [6]. The growth in assay [7] was -65.2% (active); in assay [8], -0.0542% (active); in assay [9] it was 33.5%; in [10], 30.5%; in assay [11], 4.55% (active); in assay [12] it was 1.53% (active). Further, the growth is -19.3% (active) in [13]; 22.5% in assay [14]; 17.3% in assay [15]; 19.7% in assay [16]; 21.7% in [17]; 15.1% in [18]. Besides, the growth in assay [19] was 3.35% (active); in assay [20], 0.701% (active).
